Screens (PubChem BioAssay)
Y pestis TopoI: Y. pestis Topo-I inhibition via cleavage products; Y. pestis Topo-I cleavage product accumulation, plate reader; activity, % at 10 µM; actives 0.064% (n = 360,000); AID 504884; in the data active means activity above about 50%, passing the limit was not always enough
BioA inh: inhibitors of Mycobacterium tuberculosis BioA enzyme. purified M. tuberculosis BioA enzyme, plate reader. inhibition, % at 9.99 µM. actives 0.096% (n = 360,000); in the data active means inhibition above about 40%
PrP 5UTR inh: suppresses PrP 5' UTR mRNA reporter expression; inhibition, % (test concentration not listed); cell-based PrP 5' UTR mRNA reporter, plate reader; actives 0.35% (n = 340,000); in the data active means inhibition above about 52%; further: 0 = median of the neutral control wells
TcdB inh: inhibitors of Clostridioides difficile toxin B glycohydrolase | actives 0.24% (n = 350,000) | AID 652162 | P18177 | inhibition, % at 9.99 µM | TcdB glycohydrolase enzymatic assay, plate reader; in the data active means inhibition above about 10%
Target sequence (P18177 whole entry, looked up): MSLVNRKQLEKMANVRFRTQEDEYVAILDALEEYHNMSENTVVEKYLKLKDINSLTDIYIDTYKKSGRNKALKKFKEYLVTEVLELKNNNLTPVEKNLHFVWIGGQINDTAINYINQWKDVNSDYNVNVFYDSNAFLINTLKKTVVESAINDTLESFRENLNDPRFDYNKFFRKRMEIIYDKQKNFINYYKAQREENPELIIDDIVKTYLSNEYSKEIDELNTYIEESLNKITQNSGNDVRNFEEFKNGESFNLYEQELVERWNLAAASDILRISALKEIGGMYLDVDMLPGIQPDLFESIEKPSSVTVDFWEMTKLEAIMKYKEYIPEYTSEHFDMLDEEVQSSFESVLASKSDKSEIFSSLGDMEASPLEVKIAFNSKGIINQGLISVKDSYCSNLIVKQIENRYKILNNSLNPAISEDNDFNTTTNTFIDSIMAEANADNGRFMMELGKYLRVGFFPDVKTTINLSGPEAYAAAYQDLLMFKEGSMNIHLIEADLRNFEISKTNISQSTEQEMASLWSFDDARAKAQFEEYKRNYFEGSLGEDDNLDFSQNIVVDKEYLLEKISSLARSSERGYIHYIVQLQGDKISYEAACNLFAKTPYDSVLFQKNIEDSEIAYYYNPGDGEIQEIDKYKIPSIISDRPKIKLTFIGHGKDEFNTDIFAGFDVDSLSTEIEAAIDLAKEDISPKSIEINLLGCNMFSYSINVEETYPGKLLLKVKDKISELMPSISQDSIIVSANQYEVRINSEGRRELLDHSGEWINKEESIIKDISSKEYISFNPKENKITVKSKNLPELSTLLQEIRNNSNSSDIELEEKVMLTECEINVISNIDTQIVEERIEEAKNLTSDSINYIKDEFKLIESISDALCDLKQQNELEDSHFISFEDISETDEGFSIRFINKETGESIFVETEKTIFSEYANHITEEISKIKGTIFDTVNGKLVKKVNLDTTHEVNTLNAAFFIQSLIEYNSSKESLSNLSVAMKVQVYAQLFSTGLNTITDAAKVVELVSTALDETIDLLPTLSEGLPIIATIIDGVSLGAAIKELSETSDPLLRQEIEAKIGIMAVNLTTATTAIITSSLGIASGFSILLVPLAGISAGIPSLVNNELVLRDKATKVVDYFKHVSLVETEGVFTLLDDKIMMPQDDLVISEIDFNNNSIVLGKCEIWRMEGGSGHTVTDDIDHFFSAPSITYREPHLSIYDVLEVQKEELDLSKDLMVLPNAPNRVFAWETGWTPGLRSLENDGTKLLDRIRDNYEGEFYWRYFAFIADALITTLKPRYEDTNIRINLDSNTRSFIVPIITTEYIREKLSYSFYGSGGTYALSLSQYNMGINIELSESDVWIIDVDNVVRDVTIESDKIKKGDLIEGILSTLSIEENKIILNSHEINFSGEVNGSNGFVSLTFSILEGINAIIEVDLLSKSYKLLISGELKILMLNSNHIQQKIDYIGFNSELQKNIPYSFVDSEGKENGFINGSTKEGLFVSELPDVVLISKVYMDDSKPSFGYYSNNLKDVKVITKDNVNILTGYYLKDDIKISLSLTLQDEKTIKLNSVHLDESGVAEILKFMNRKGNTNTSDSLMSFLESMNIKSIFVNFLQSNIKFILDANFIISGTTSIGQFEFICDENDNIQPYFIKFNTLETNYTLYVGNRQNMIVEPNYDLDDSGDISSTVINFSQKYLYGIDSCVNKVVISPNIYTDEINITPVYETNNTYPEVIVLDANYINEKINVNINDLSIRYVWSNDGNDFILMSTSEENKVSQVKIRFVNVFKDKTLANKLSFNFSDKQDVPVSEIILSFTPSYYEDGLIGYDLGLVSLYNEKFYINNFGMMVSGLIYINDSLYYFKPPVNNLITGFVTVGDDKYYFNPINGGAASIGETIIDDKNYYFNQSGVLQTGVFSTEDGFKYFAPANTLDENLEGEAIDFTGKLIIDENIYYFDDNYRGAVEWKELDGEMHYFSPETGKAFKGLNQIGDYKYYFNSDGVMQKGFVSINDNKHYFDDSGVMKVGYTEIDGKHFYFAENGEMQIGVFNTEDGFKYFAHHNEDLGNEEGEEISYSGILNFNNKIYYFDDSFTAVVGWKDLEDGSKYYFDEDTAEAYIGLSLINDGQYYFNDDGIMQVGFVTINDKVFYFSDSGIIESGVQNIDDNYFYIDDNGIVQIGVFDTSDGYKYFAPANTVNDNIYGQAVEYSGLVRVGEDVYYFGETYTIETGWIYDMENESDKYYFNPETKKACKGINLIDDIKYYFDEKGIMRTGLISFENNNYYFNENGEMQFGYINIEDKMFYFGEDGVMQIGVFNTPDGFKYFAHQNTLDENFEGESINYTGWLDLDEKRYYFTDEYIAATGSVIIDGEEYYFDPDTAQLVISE
Numbers without * were called inactive; x = not tested or not shown; ! = not active in a repeat. Shown are actives, neighbours in structure and some others; about 0.57% of the full set was active somewhere.

SMILES	Y pestis TopoI	BioA inh	PrP 5UTR inh	TcdB inh
COc1ccc(S(=O)(=O)N2CCC[C@H]2C(=O)N2CCC[C@H]2C(=O)NCc2ccncc2)cc1C	x	x	x	10*
COc1ccccc1NC(=O)N[C@H]1CC[C@@H](CCn2cc(-c3cccnc3)nn2)O[C@H]1CO	x	33	x	-1
Cc1ccc(NC(=O)OC(C)N2CCCCC2)cc1NC(=O)OC(C)N1CCCCC1 (stereo unspecified)	0	-2	2	11*
CC(=O)N1CC2(C1)[C@@H](c1ccc(-c3cccc(F)c3)cc1)[C@@H](CO)N2CC1CCCC1	x	x	x	1
COc1cccc(C(=O)COC(=O)c2ccc(NC(=O)c3ccccc3)cc2)c1	5	-1	-11	22*
O=C(Nc1ccc2c(c1)[C@H]1C[C@H](CC(=O)N3CCc4ccccc4C3)O[C@H](CO)[C@H]1O2)c1cccnc1	x	36	x	-1
O=C(COc1cccc(C(F)(F)F)c1)N1CCN(c2ccc(O)cc2)CC1	-4	0	-5	16*
CC(C)(Oc1ccc(Cl)cc1)C(=O)NC1CCSC1=O (stereo unspecified)	-1	2	-14	1
CC=Cc1ccc2n(c1=O)C[C@@H]1[C@@H](CO)[C@H](C(=O)Nc3ccccc3)N(CC)[C@H]21 (mixture of isomers)	x	x	x	0
COc1cccc(S(=O)(=O)Nc2ccc3c(c2)[C@H]2C[C@H](CC(=O)N(C)C)O[C@H](CO)[C@H]2O3)c1	x	-1	x	0
CN(C(=O)c1cccc(COc2ccc(Cl)cc2Cl)c1)c1ccccc1	51*	0	-48	x
CCOC(=O)c1ccc(N=c2sc(C(=O)OC)cc(=O)n2Cc2ccco2)cc1	25	-2	2	0
Cc1ccc(CNC(=O)Nc2cccc(C)c2)cc1	1	x	-62	11*
CN1C(=O)NC(c2ccc(O)cc2)C2=C1CN(c1ccccc1)C2=O (stereo unspecified)	-3	11	-7	1
CN(C)c1ccc(C=C2SC(=S)NC2=O)cc1	-6	-1	-37	2
N#CCCN(C(=O)COC(=O)c1cc(=O)c2ccccc2o1)c1ccccc1	2	-1	-19	10*
Cc1ccc(C(=O)N/N=C/c2ccoc2)cc1C	-2	49*	-7	1
O=C(Cc1ccccn1)N1CC(=O)N2[C@H](CO)[C@H](c3ccc(C#CC4CCCC4)cc3)[C@@H]2C1	x	x	x	1
C[C@H](CO)N1C[C@H](C)[C@@H](CN(C)C(=O)Nc2ccc(C(F)(F)F)cc2)Oc2c(NS(=O)(=O)c3ccccc3)cccc2C1=O	4	1	-19	10*!
Cc1noc(C)c1NC(=O)N(C)C[C@H]1Oc2ncc(C#CC3CCCCC3)cc2C(=O)N([C@@H](C)CO)C[C@H]1C	x	-1	x	0
O=P(c1ccccc1)(c1ccccc1)c1nc(-c2ccccc2)oc1N1CCOCC1	58*	1	-2	2
C[C@@H]1CN([C@H](C)CO)C(=O)c2cc(NC(=O)Cc3cn(C)c4ccccc34)ccc2O[C@H]1CN(C)C(=O)Nc1ccc(F)cc1	x	-2	x	-1
Cc1cc(C)cc(N=C2NC(=O)CS2)c1	-17	1	-22	13*
COCC#Cc1ccc(CC[C@H]2O[C@H]3CC[C@H](CO)O[C@H]3C[C@H]2n2cc(C3(O)CCCC3)nn2)cc1	x	x	x	-1
CO[C@@H]1CN(C)C(=O)c2ccc(NS(=O)(=O)c3cn(C)cn3)cc2OC[C@@H](C)N(CCC(F)(F)F)C[C@@H]1C	x	-1	x	-1
SMILES	Y pestis TopoI	BioA inh	PrP 5UTR inh	TcdB inh
CC(=O)Nc1cc2nn(-c3ccccc3)nc2cc1Cl	7	-2	-111	x
C[C@@H]1CN([C@@H](C)CO)S(=O)(=O)c2ccc(-c3ccncc3)cc2O[C@H]1CN(C)Cc1ccc(Oc2ccccc2)cc1	x	-9	x	-7
O=C(CNS(=O)(=O)c1ccc([N+](=O)[O-])cc1)N/N=C\c1ccc(O)cc1	3	-1	2	14*
Cc1ccccc1-c1cnc2c(c1)C(=O)N([C@@H](C)CO)C[C@H](C)[C@@H](CN(C)C(=O)CN(C)C)O2	x	-1	x	-1
CC(C)(Oc1ccc(Cl)cc1)C(=O)NC1CC1	5	0	-27	11*
COCC(=O)N(C)C[C@H]1Oc2cc(C#CC(C)C)ccc2S(=O)(=O)N([C@@H](C)CO)C[C@@H]1C	x	2	x	x
O=C(CCN1CCCCC1)N[C@H]1C=C[C@H](CC(=O)N2CCC(Cc3ccccc3)CC2)O[C@H]1CO	x	2	x	-3
O=P1(Oc2ccccc2)OCCCS1 (stereo unspecified)	-5	x	-9	14*
CN(C)c1ccc(/C=C/c2cccc[n+]2[O-])cc1	-4	-8	-85	13*
Cc1ccc(-n2c(SCC(=O)O)nc3c(sc(=S)n3-c3ccc(C)c(C)c3)c2=O)cc1	0	-2	-5	30*
Cc1cc(C)nc(/N=C(\N)Nc2ccccc2-c2ccccc2)n1	3	x	-12	10*
